The results in this text go back to PubChem BioAssay (Tox21).

Experiment [1] in a line: qHTS assay to identify small molecule agonists of the hypoxia (HIF-1) signaling pathway - cell viability counter screen (AID 1224844; calls by dose curve; also: nearly all actives have a fitted effect of over 50% in size; also: potency is read from the fitted curve at half-maximal effect). The method in brief:
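Cytotoxicity measured by CellTiter-Glo ATP luminescence in the wells also read for beta-lactamase signal. Cells were HRE-bla ME-180 (2,000/well, 0.5% dialyzed FBS), exposed to compounds for 17 h at 37C.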
On the technique in general: Quantitative high-throughput screening tests each substance at several concentrations.

A short description of experiment [2]: qHTS assay to identify small molecule agonists of H2AX (AID 1224845; active = well fitted activation curve with a large enough effect in the signal ratio in the repeat runs, not every such curve was filed as active; the % refers to the signal ratio; also: potency is read from the fitted curve at half-maximal effect). The method in brief: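 Wild-type CHO-K1 cells plated overnight, then exposed 3 hr at 37C to compounds at 15 concentrations (0.76% DMSO). Lysed, then HTRF anti-pH2AX(S139)-cryptate/anti-H2AX-d2 detection after 24 hr at room temperature; emissions 665 and 620 nm.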
The nature of experiment [3]: qHTS assay to identify small molecule agonists of the hypoxia (HIF-1) signaling pathway (AID 1224846; active = well fitted activation curve with a large enough effect in the signal ratio in the repeat runs, not every such curve was filed as active; the % refers to the signal ratio). The method in brief: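 Compounds added to ME-180 cells carrying hypoxia-response-element beta-lactamase reporter (0.5% dialyzed FBS, 5 h preplating), 17 h at 37C; agonist activity detected by CCF4-AM B/G FRET read-out.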
Experiment [4] in a line: qHTS assay to identify small molecule agonists of H2AX - cell viability counter screen (AID 1224847; calls by dose curve; also: nearly all actives have a fitted effect of over 30% in size; also: potency is read from the fitted curve at half-maximal effect). In short, it runs like this:
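Cytotoxicity counter screen in wild-type CHO-K1 cells: a 3 hr compound treatment at 37C across 15 concentrations, followed by CellTiter-Glo luminescence to gauge viable cells.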

Experiment [5] is described as follows: qHTS RealTime-Glo MT Cell Viability Assay in HepG2 cells - 24 hour (AID 1224867). Also: nearly all actives have a fitted effect of over 50% in size. Also: potency is read from the fitted curve at half-maximal effect. In short, it runs like this: (§1)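 HepG2 cells were seeded at 600 cells/well together with NanoLuc luciferase and a cell-permeant prosubstrate, preincubated 5 h at 37 C/5% CO2, then pin-dosed with compounds in DMSO. Nonlytic luminescence from viable cells was read at each time point.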

The nature of experiment [6]: qHTS RealTime-Glo MT Cell Viability Assay in HEK293 cells - 32 hour (AID 1224868). Also: top concentration of the series differs between compounds; nearly all actives have a fitted effect of over 50% in size. The method in brief: (§2)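 HEK293 cells were seeded at 600 cells/well together with NanoLuc luciferase and cell-permeant prosubstrate, preincubated 5 h at 37 C/5% CO2, then given compound in DMSO by pintool. Luminescence from viable-cell prosubstrate reduction was read repeatedly over 40 h.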

A short description of experiment [7]: A CellTox Green Cytotoxicity Assay to monitor cytotoxicity in HEK293 cells - 0 hour (AID 1224869). Also: nearly all actives have a fitted effect of over 50% in size. The method in brief:
(§3)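 Fluorescence from a DNA-binding dye excluded by viable cells was measured repeatedly in the same HEK293 wells (600 cells/well) during continuous compound exposure at 37 C. Each assay gives one read point: 0, 8, 16, 24, 32 or 40 h.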

The nature of experiment [8]: qHTS RealTime-Glo MT Cell Viability Assay in HepG2 cells - 40 hour (AID 1224870). Also: nearly all actives have a fitted effect of over 50% in size. Also: potency is read from the fitted curve at half-maximal effect. In short, it runs like this:
(§4)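 HepG2 cells mixed with RealTime-Glo MT reagents (NanoLuc plus cell-permeant prosubstrate) were seeded at 600 cells/well, incubated 5 h at 37 C/5% CO2, then pinned with compounds in DMSO; nonlytic luminescence tracked viability during 40 h treatment.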

The nature of experiment [9]: A CellTox Green Cytotoxicity Assay to monitor cytotoxicity in HEK293 cells - 40 hour (AID 1224871). Also: nearly all actives have a fitted effect of over 45% in size. Also: potency is read from the fitted curve at half-maximal effect. In short, it runs like this: as §3
A short description of experiment [10]: qHTS RealTime-Glo MT Cell Viability Assay in HEK293 cells - 16 hour (AID 1224872). Also: nearly all actives have a fitted effect of over 50% in size. Also: potency is read from the fitted curve at half-maximal effect. The method in brief:
as §2

The nature of experiment [11]: qHTS RealTime-Glo MT Cell Viability Assay in HepG2 cells - 8 hour (AID 1224873). Also: nearly all actives have a fitted effect of over 55% in size. The method in brief:
as §4

The nature of experiment [12]: A CellTox Green Cytotoxicity Assay to monitor cytotoxicity in HepG2 cells - 16 hour (AID 1224876). Also: nearly all actives have a fitted effect of over 45% in size. Also: potency is read from the fitted curve at half-maximal effect. The method in brief:
(§5)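 Real-time cytotoxicity: fluorescence of a cell-impermeant cyanine dye binding DNA of dead HepG2 cells, measured repeatedly (0–40 h) during compound exposure at 37 C. Cells seeded 600/well with reagent, dosed after 5 h.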

The nature of experiment [13]: qHTS RealTime-Glo MT Cell Viability Assay in HepG2 cells - 32 hour (AID 1224877). Also: nearly all actives have a fitted effect of over 55% in size. Also: potency is read from the fitted curve at half-maximal effect. In short, it runs like this: as §1
The nature of experiment [14]: A CellTox Green Cytotoxicity Assay to monitor cytotoxicity in HepG2 cells - 24 hour (AID 1224878). Also: nearly all actives have a fitted effect of over 45% in size. Also: potency is read from the fitted curve at half-maximal effect. The method in brief: as §5
Experiment [15] in a line: A CellTox Green Cytotoxicity Assay to monitor cytotoxicity in HepG2 cells - 40 hour (AID 1224879). Also: nearly all actives have a fitted effect of over 40% in size. Also: potency is read from the fitted curve at half-maximal effect. In short, it runs like this: as §5
Experiment [16] in a line: qHTS RealTime-Glo MT Cell Viability Assay in HEK293 cells - 0 hour (AID 1224880). Also: top concentration of the series differs between compounds; nearly all actives have a fitted effect of over 45% in size. In short, it runs like this:
(§6)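 Luminescence, which tracks viable cell number through reduction of the prosubstrate to a NanoLuc substrate, was read over continuous 37 C culture. Cells (600/well) were premixed with reagent and rested 5 h before 23 nL of compound in DMSO was pinned.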

Experiment [17] can be described thus: A CellTox Green Cytotoxicity Assay to monitor cytotoxicity in HEK293 cells - 24 hour (AID 1224875). In short, it runs like this: as §3
A short description of experiment [18]: qHTS RealTime-Glo MT Cell Viability Assay in HEK293 cells - 40 hour (AID 1224874). Also: nearly all actives have a fitted effect of over 50% in size. Also: potency is read from the fitted curve at half-maximal effect. To be noted: RealTime-Glo luminescence; max response: stronger effect = lower value. The method in brief:
as §6

“And” between values parts separate entries of the source, which are not always exact repeats. Identical values can stand only once. Inconclusive results are not listed. The source holds several records for some structures; these can differ, active in one and inactive in another. The source made the active and inactive calls. Unless noted, calls follow the shape of the dose curve; as a rule, active = well fitted curve in the direction sought with a large enough effect in the repeat runs; inconclusive = weak or mixed curves; inactive = no such curve, though single readings can be large; an effect the other way counts as inactive or inconclusive.
% is scaled to controls: 0 for no effect and ±100 for the full control effect.

Consider `CCCC[n+]1ccc(C)cc1`, for which the Potency entry in experiment [1] was “inactive and 38.7 µM (active)”; in experiment [4] it was “inactive and 89.3 µM (active)”; in experiment [9], “inactive and 21.8 µM (active)”; in experiment [10], 34.5 µM (active) and inactive; in experiment [12], “inactive and 54.7 µM (active)”; in [14], “inactive and 48.7 µM (active)”. Also, in experiment [15], the Potency result was “inactive and 48.7 µM (active)”. Also, the Potency entry in experiment [2], in experiment [5], in experiment [6], in [7], in experiment [8] and in [11] was “inactive” in each case. Also, the Potency result in experiment [13] is “inactive”. In addition, the compound was classed as inactive in experiment [3] and in experiment [16].
As to `CCCC[N+]1(C)CCCCC1`, the Potency result in experiment [1], in experiment [2], in experiment [4], in experiment [7], in experiment [9] and in experiment [11] was “inactive” throughout. Further, the Potency entry in [17], in [12], in experiment [14] and in experiment [15] was “inactive” each time. The result in experiment [3] and in experiment [16] was inactive. Moreover, the Potency entry is “inactive and 48.8 µM (active)” in [5]; “inactive and 30.8 µM (active)” in [8]; “inactive and 48.8 µM (active)” in [13].
Take `CCCn1cc[n+](C)c1`: the Potency entry in experiment [1], in experiment [2], in [4], in [5], in experiment [6] and in experiment [7] was “inactive” in each case. Further, the Potency result in experiment [9], in experiment [11], in experiment [17], in [12], in experiment [13] and in [14] was “inactive” in each case. Also, the Potency entry in [15] is “inactive”. The call in experiment [3] and in experiment [16] was inactive. For the same compound, the Potency in [8] was 49.4 µM (active) and inactive.
For `CCCCCC[n+]1ccccc1`, the Potency entry in experiment [1], in [2], in [4], in experiment [5], in experiment [7] and in experiment [8] was “inactive” each time. Also, the Potency result in experiment [9], in experiment [11], in [17], in experiment [12], in experiment [13] and in [14] was “inactive” in each case. The Potency entry in [15] is “inactive”. Besides, the compound was classed as inactive in experiment [3] and in experiment [16].
On to `CCCCCCCCn1cc[n+](C)c1`, for which the Potency entry in experiment [1], in experiment [2], in [5], in [7], in [8] and in [11] was “inactive” each time. The Potency entry in [17], in experiment [12], in experiment [13], in experiment [14] and in [15] was “inactive” in each case. Besides, the call in experiment [3] and in experiment [16] was inactive. The Potency is 56.3 µM (active) and 80 µM (active) and 90.5 µM (active) in experiment [4]; 19.4 µM (active) and 49.5 µM (active) in experiment [9]; 3.46 µM (active) [middle of 4 runs] in [18].
Regarding `O=[N+]([O-])O`, the Potency entry in [1], in [2], in experiment [5], in experiment [6], in experiment [7] and in experiment [8] was “inactive” in each case. Besides, the Potency entry in experiment [9], in experiment [10], in experiment [11], in experiment [17], in experiment [12] and in [13] was “inactive” in each case. Moreover, the Potency result in experiment [14] and in experiment [15] was “inactive” throughout. Besides, the compound was classed as inactive in experiment [3] and in experiment [16].
Turning to `CC[N+](CC)(CC)CC`, the Potency result in experiment [1], in experiment [2], in [4], in experiment [5], in experiment [6] and in experiment [7] was “inactive” each time. For the same compound, the Potency result in experiment [8], in experiment [9], in [11], in [17], in experiment [12] and in experiment [13] was “inactive” each time. The Potency entry in experiment [14] and in experiment [15] was “inactive” each time. Also, the outcome in experiment [3] and in experiment [16] was inactive.
As to `CCCC[N+]1(C)CCCC1`, the Potency result in experiment [1], in experiment [2], in experiment [4], in experiment [5], in [7] and in experiment [9] was “inactive” each time. Also, the Potency entry in experiment [11], in experiment [17], in experiment [12], in experiment [13], in experiment [14] and in experiment [15] was “inactive” each time. Besides, the outcome in experiment [3] and in experiment [16] was inactive. Moreover, in experiment [8], the Potency result is “inactive and 43.9 µM (active)”. Also, the max response in experiment [18] is 0.73% (inactive) [middle of 7 runs].
Take `CCCCCCCCCCCCOS(=O)(=O)O`: the Potency was 48.3 µM (active) and inactive in experiment [1]; 49 µM (active) and inactive in [12]; 49 µM (active) and inactive in experiment [14]; 49 µM (active) and inactive in [15]. Besides, the Potency entry in experiment [2], in experiment [4], in [5], in [6], in experiment [7] and in experiment [8] was “inactive” in each case. Further, the Potency entry in [11] and in experiment [13] was “inactive” each time. In addition, the outcome in [3] and in experiment [16] was inactive.
In the case of `COc1ccc(N)cc1`, the Potency entry in experiment [1], in experiment [4], in experiment [5], in experiment [7], in [8] and in experiment [9] was “inactive” throughout. The Potency result in experiment [11], in [17] and in experiment [13] was “inactive” each time. The Potency is 99.1 µM (active) and 89.8 µM (active) in [2]; “inactive and 195 nM (active)” in experiment [12]; “inactive and 219 nM (active)” in [14]; “inactive and 245 nM (active)” in [15]. Moreover, the call in experiment [3] and in experiment [16] was inactive.
Take `CCC[N+]1(C)CCCCC1`: the Potency entry in experiment [1], in [2], in experiment [4], in [5], in [7] and in [9] was “inactive” throughout. Further, the Potency result in [11], in [17], in experiment [12], in experiment [14] and in experiment [15] was “inactive” each time. Besides, the call in experiment [3] and in experiment [16] was inactive. Besides, the Potency entry is “inactive and 24.6 µM (active)” in [8]; “inactive and 34.8 µM (active)” in [13].
For the compound `CNC`, the Potency result in [1], in experiment [2], in experiment [4], in experiment [5], in [6] and in experiment [7] was “inactive” each time. The Potency result in experiment [8], in [9], in [10], in experiment [11], in experiment [17] and in experiment [12] was “inactive” throughout. In addition, the Potency result in experiment [13], in experiment [14] and in experiment [15] was “inactive” throughout. Also, the result in experiment [3] and in [16] was inactive.
